Results on 56 compounds are retold here after paper PMC4336329 (PLoS ONE, 2015).

Screen size: about 310,000 compounds; about 14,000 (4.5%) showed an effect of 50% or more. Effects have a minus sign here. What follows is part of a selection rich in strong results, with near analogues and random picks from the rest.
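Also: peak tail current of the secondary pulse compared with the same well before compound.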

For this assay, the target named is human ether-à-go-go-related gene (hERG) potassium channel (human, UniProt Q12809). In words: primary screen, population patch clamp on CHO cells stably expressing hERG; higher = less effect of the substance.
Sequence of human ether-à-go-go-related gene (hERG) potassium channel (Q12809 whole entry, looked up): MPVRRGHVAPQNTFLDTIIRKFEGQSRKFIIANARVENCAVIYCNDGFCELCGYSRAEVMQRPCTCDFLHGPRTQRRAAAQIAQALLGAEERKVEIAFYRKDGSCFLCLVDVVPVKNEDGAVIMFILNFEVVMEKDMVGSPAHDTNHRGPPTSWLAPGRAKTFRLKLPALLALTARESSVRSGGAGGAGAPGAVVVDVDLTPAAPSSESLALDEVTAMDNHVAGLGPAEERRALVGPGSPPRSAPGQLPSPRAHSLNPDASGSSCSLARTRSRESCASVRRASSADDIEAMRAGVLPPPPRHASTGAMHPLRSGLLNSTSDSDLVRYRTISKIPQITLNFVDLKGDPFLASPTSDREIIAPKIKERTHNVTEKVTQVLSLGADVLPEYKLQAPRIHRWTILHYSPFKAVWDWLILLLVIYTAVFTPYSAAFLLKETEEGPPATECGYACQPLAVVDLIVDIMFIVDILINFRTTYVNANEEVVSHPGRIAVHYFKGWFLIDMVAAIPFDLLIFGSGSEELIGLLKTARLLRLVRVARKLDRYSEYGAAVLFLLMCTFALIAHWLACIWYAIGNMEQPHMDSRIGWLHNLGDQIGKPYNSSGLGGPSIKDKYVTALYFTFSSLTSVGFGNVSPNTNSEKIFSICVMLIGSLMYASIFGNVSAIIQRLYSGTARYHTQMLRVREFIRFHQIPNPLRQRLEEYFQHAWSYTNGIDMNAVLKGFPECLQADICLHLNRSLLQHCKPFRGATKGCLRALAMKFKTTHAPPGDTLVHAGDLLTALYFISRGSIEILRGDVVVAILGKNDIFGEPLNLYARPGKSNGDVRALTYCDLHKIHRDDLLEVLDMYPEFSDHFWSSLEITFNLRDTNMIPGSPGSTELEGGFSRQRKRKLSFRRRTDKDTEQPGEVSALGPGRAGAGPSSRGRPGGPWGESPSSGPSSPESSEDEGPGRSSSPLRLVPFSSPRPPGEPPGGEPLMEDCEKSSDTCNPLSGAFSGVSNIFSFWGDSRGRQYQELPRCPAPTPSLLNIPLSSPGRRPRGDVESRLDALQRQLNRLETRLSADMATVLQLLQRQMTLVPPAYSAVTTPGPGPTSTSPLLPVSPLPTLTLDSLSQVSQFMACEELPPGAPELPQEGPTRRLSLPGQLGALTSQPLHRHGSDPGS
Take `N#Cc1ccccc1NC(=O)CSC1=Nc2ccccc2C2CC=NN12` (centres unmarked): the “hERG current change (%, negative = inhibition) at 10uM” value was 1.95%. To `CC1CCN(C(=O)CN2C(=O)C(=O)N(C)C2=O)c2ccccc2S1` (centres unmarked) belongs 5.74%. The result for `O=C(COC(=O)c1ccc2c(c1)OCCO2)NCCC1=CCCCC1` reads -10.8%; that for `CN(c1ccccc1)S(=O)(=O)c1ccc(C(=O)NCCc2ccc(F)cc2)cc1`, -21.1%. The result for `Cc1ccc(NS(=O)(=O)c2ccc(C3CCCCC3)cc2)cc1` reads -10.3%; that for `COc1cccc(CNC(=O)C2=Cc3cccc(OC)c3OC2)c1`, 4.36%; that for `O=C(COC(=O)c1cc(=O)c2ccccc2o1)NCC1CCCCC1`, 6.26%.

On to `Cc1cccc(N2CC(C(=O)O)CC2=O)c1` (centres unmarked), for which the “hERG current change (%, negative = inhibition) at 10uM” value is given as -15.2%. To `COc1cc(NC(=O)CCN2CCN(c3ccccc3F)CC2)cc(OC)c1` belongs -56.6%; to `CCN(c1ccc(NC(=O)COC(=O)CCC(=O)c2ccc(F)cc2)cc1)C(C)C`, -4.95%; to `COc1cc2nc(CN3CCN(C(c4ccccc4)c4ccccc4)CC3)[nH]c(=O)c2cc1OC`, 1.59%. To `Cc1cccc(-n2c(SCC(=O)O)nc3sc4c(c3c2=O)CCCC4)c1` belongs 16.6%.

For the compound `COc1ccccc1-c1nnc2n1N=C(c1ccc(O)c(O)c1)CS2`, the “hERG current change (%, negative = inhibition) at 10uM” value is -0.453%. The result for `C#Cc1ccc([C@@H]2C=C(C(=O)N3CCOCC3)O[C@H](OCCCCO)C2)cc1` reads 17.3%; that for `CCOc1cc(NC(=O)CC(C)C)c(OCC)cc1NC(=O)CCn1nnc2ccccc21`, 10.1%.

As for `COc1cccc(C2CC(c3ccccc3Cl)n3nc(N)nc3N2)c1` (centres unmarked), the “hERG current change (%, negative = inhibition) at 10uM” value was found to be -9.01%. For the compound `Cc1ccc(CN2C(=O)/C(=C\c3ccc(C(=O)NCc4cccnc4)cc3)Oc3ccccc32)cc1`, the “hERG current change (%, negative = inhibition) at 10uM” value is reported as 12.9%.

Take `CCCCn1c(Cc2ccccc2)nnc1SCC(=O)N1CCOCC1`: the “hERG current change (%, negative = inhibition) at 10uM” value is recorded as 0.754%. Take `O=C1c2ccc3c4c(ccc(c24)C(=O)N1c1cccc(O)c1)C(=O)N(c1cccc(O)c1)C3=O`: the “hERG current change (%, negative = inhibition) at 10uM” value turned out to be 8.86%. Turning to `CN(c1ccccc1)S(=O)(=O)c1cccc(NC(=O)Cn2cnc3c2c(=O)n(C)c(=O)n3C)c1`, the “hERG current change (%, negative = inhibition) at 10uM” value is on record as -52.6%.

As for `N=c1c(C(=O)NCc2ccccc2)cc2c(=O)n3ccccc3nc2n1Cc1ccco1`, the “hERG current change (%, negative = inhibition) at 10uM” value is recorded as -76.4%. To `CC(=O)NC(=S)Nc1cc(C(=O)O)ccc1Cl` belongs -64.9%; to `O=C(c1ccccc1-c1nc(-c2ccc(F)cc2)no1)N1CCCC1`, -30.8%. As for `COc1cc(Br)c(CNCCc2ccc3c(c2)OCO3)cc1OC`, the “hERG current change (%, negative = inhibition) at 10uM” value is reported as -32%.

In the case of `CN(C)CCC(O)(c1ccccc1)c1ccccc1.Cl`, the “hERG current change (%, negative = inhibition) at 10uM” value is reported as -20.2%. To `COC(=O)c1sccc1N/N=C/c1cccc(Oc2ccccc2)c1` belongs -7.09%; to `Cc1ccc(S(=O)(=O)c2c(N)n(CCCO)c3nc4ccccc4nc23)cc1`, -21.4%; to `CCCCn1c(NCc2ccc3c(c2)OCO3)nc2ccccc21`, -61%. The result for `COCC1CCCCN1Cc1cn[nH]c1-c1ccc2cc(OC)ccc2c1` (centres unmarked) reads -70.2%; that for `CCCCn1c(CN2CCN(c3cccc(Cl)c3)CC2)nc2c1c(=O)n(C)c(=O)n2C`, -56.3%. The result for `Cc1cccc(Cn2c(N3CCN(CCO)CC3)nc3c2c(=O)[nH]c(=O)n3C)c1` reads -23.5%; that for `CN1CCN(CCCNC(=O)Cn2nc(-c3ccccc3)ccc2=O)CC1`, 14.1%.

Take `COc1ccccc1CCNC(=O)C(C)n1nc(C)c2c(C)n(-c3ccccc3)nc2c1=O` (centres unmarked): the “hERG current change (%, negative = inhibition) at 10uM” value is -12.3%. `O=C(NCC(=O)N1CCN(C(=O)c2ccco2)CC1)c1ccc(Br)cc1`: the “hERG current change (%, negative = inhibition) at 10uM” value is given as -53.9%.

Regarding `Cc1nnc(NNS(=O)(=O)c2ccc(Cl)cc2)[nH]c1=O`, the “hERG current change (%, negative = inhibition) at 10uM” value was -17.3%. To `COc1ccc(CCC(=O)Nc2nc3ccccc3[nH]2)cc1` belongs 14.3%; to `C#CCNC(=O)C1=C[C@@H](c2ccc(Br)cc2)[C@H](CCCO)[C@@H](OCC)O1`, -28.4%; to `O=C1C2CC=CCC2C(=O)N1CNc1ccccc1` (centres unmarked), 14.7%. The result for `Cc1ccc(C(O)(CNCc2ccccc2)c2ccccc2)cc1` (centres unmarked) reads -33.9%; that for `COc1ccc(Cl)cc1NC(=O)CN1CCN(S(=O)(=O)c2ccc(F)cc2)CC1`, -43.8%; that for `CCN1CCN(C(=O)/C=C/c2ccc(OC)cc2)CC1`, -19.1%.

For the compound `COc1ccc(NS(=O)(=O)c2cccc(C(=O)NC3CCN(Cc4ccccc4)CC3)c2)cc1`, the “hERG current change (%, negative = inhibition) at 10uM” value was -46.7%. The result for `O=C(NCCNS(=O)(=O)c1ccc(C(F)(F)F)cc1)N1CCOCC1` reads 6.84%; that for `Cc1ccc(-c2noc(CSc3ccccc3)n2)cc1`, 10.2%; that for `N=c1c2c(ncn1CCN1CCOCC1)Oc1ccc3ccccc3c1C2c1ccccc1` (centres unmarked), -49.3%. The result for `O=C(COc1ccc(Br)cc1)N1CCCCCC1` reads -22.9%; that for `COC(=O)C1=C(c2ccc(OC(F)(F)F)cc2)C[C@@H]2CC[C@H]1N2C(=O)NCc1cccc2ccccc12`, 20.4%. With `CCOC(=O)C1(Cc2ccc(Cl)cc2)CCN(Cc2cn(CC)nc2C)CC1`, the “hERG current change (%, negative = inhibition) at 10uM” value is given as -67.7%. To `Cc1ccc(NC(=O)CCN2CCC(C(N)=O)CC2)cc1` belongs 17.3%; to `COc1ccc(C2(c3ccc(OC(C)=O)cc3OC(C)=O)CC(c3ccccc3)NC(=S)N2)cc1` (centres unmarked), -50.2%; to `COc1ccc(C2NC(=O)NC(C)=C2C(=O)OCC2CCCCC2)cc1OC` (centres unmarked), -2.11%. For the compound `CCC(=Nc1ccccc1N)c1c(O)[nH]c(=O)[nH]c1=O`, the “hERG current change (%, negative = inhibition) at 10uM” value was 18.5%. Take `C=CCNc1sc(C(=O)C(C)(C)C)c(N)c1C#N`: the “hERG current change (%, negative = inhibition) at 10uM” value is 5.11%. To `CC(Cc1ccccc1)NC(=O)/C=C/c1ccc(Cl)cc1` (centres unmarked) belongs -11.7%. The result for `CCOCC(=O)Nc1cc(-c2cn3cccnc3n2)ccc1C` reads 6.69%; that for `O=C(CCc1ccccc1)N1CCN(c2ccccc2F)CC1`, 15.9%.
